Molecules are shown by their SMILES. Calls of active or inactive are those of the source. Calls come from the whole dose curve; as a rule, active = well fitted curve in the direction sought with a large enough effect; inactive = no such curve, though single readings can be large or run the other way.

The target of the assay is Pyruvate kinase PKM (Homo sapiens) (UniProt P14618). The experiment in a line: Confirmation Concentration-Response Assay for Activators of Human Muscle isoform 1 Pyruvate Kinase. The following applies: purified hPK-M1, Kinase-Glo ATP luminescence, 1 h; series mostly up to 57.5 µM; activity change, positive = activation: at the top concentration. The text has this: Confirmatory assay NIH Chemical Genomics Center [NCGC] Matthew G. Vander Heiden, M.D., Ph.D. [Harvard Medical School, 77 Avenue Louis Pasteur, Boston, MA 02115] NCGC Assay Overview: Human pyruvate kinase […] (hPK-M1) enzyme was supplied as a highly purified (>95% pure) preparation from Harvard Medical School and assayed for its ability to generate ATP from ADP using phosphoenolpyruvate (PEP) as a substrate. ATP generation was detected in a coupled reaction by luciferase-mediated luminescence, an ATP-dependent process. Pyruvate kinase substrates, PEP and ADP, were present in the assay at Km and approximately 10-fold below Km respectively. The enzyme was assayed at an intermediate level of activity to screen for both inhibitors and activators.
Sequence of Pyruvate kinase PKM (Homo sapiens) (P14618 whole entry, looked up, canonical isoform): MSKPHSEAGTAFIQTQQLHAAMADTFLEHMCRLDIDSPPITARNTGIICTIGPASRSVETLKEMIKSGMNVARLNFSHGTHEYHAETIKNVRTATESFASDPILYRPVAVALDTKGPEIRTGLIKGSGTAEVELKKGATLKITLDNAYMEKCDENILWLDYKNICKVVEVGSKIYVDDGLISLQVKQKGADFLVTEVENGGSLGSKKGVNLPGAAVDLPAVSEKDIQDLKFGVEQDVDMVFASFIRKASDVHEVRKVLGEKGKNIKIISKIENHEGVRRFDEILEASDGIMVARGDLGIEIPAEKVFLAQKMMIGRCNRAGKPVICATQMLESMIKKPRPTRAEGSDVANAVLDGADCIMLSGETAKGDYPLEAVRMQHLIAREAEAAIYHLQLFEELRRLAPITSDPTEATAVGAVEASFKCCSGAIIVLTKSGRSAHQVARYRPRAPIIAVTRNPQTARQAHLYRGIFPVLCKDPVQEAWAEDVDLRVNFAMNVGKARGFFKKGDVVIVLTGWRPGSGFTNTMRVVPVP
NCGC Assay Protocol Summary for M1-isoform: Three uL of substrate mix (at r.t.) in assay buffer (50 mM Imidazole pH7.2, 50 mM KCl, 7 mM MgCl2, 0.01% Tween 20, 0.05% BSA) was dispensed into white solid bottom 1,536 well microtiter plates so that the final concentrations of substrates in the assay were 0.1 mM ADP and 0.5 mM PEP. 23 nL of compound were delivered by a pin tool and 1 uL of enzyme mix (final concentration of 1 nM) in assay buffer (4 degree Celsius) was added. Plates were incubated at room temperature for 1 hour. Two uL of detection mix (Kinase-Glo, Promega; at 4 degree Celsius protected from light) was added and luminescence read by a ViewLux (Perkin Elmer) at 1 second exposure/plate. Data were normalized to the uninhibited (row 31). Additionally, a no enzyme and 5-fold enzyme control was dispensed in row 32, split equally between the two conditions.
With `Cc1cc2c(s1)c1cnn(Cc3ccc(Cl)cc3)c(=O)c1n2C`, the “activity change, positive = activation” value was 5.42% (inactive). As to `O=S(=O)(c1ccc2c(c1)OCCO2)N1CCN(S(=O)(=O)c2ccc(F)cc2F)CC1`, the “activity change, positive = activation” value is 10.3% (inactive). Same read-out and setting: the result for `CCCCCn1ncc2c3sc(C)cc3n(C)c2c1=O` reads 2.69% (inactive). Consider `C[C@H]1CN(S(=O)(=O)c2ccc3c(c2)OCCO3)CCN1S(=O)(=O)c1c(F)cccc1F`, for which the “activity change, positive = activation” value was 6.41% (inactive). Consider `Cc1cc2c(s1)c1cnn(Cc3ccccc3)c(=O)c1n2C`, for which the “activity change, positive = activation” value was 7.2% (inactive). Still for that read-out and setting: the result for `O=C(c1ccc2c(c1)OCCO2)N1CCN(S(=O)(=O)c2c(F)cccc2F)CC1` reads 11% (inactive). Still for that read-out and setting: the result for `O=S(=O)(NCC1CN(S(=O)(=O)c2c(F)cccc2F)C1)c1ccc2c(c1)OCCO2` reads -4.42% (inactive); that for `Cn1ccc2cc(S(=O)(=O)N3CCN(S(=O)(=O)c4c(F)cccc4F)CC3)ccc21`, 10.4% (inactive).

Turning to `Cc1cc2c(s1)c1cnn(Cc3ccc(-c4ccccc4)cc3)c(=O)c1n2C`, the “activity change, positive = activation” value was 1.85% (inactive).

On to `O=S(=O)(c1ccc(F)cc1)N1CCN(S(=O)(=O)c2ccc3c(c2)OCCO3)CC1`, for which the “activity change, positive = activation” value is 5.08% (inactive). On the same count and under the same terms, in the case of `Cc1cc2c(s1)c1cnn(Cc3ccc(C(C)C)cc3)c(=O)c1n2C` it was 1.66% (inactive). Regarding `Cc1cc2c(s1)c1cnn(Cc3cccc(Cn4ncc5c6sc(C)cc6n(C)c5c4=O)c3F)c(=O)c1n2C`, the “activity change, positive = activation” value is 1.08% (inactive).

As for `Cn1c2cc([N+](=O)[O-])sc2c2cnn(Cc3ccccc3F)c(=O)c21`, the “activity change, positive = activation” value is 6.32% (inactive).

As to `O=S(=O)(NCCCNS(=O)(=O)c1c(F)cccc1F)c1ccc2c(c1)OCCO2`, the “activity change, positive = activation” value was 2.27% (inactive). On the same count and under the same terms, in the case of `O=S(=O)(NCCCCCNS(=O)(=O)c1c(F)cccc1F)c1ccc2c(c1)OCCO2` it was 1.5% (inactive). For the compound `CCCc1cc(F)c(S(=O)(=O)N2CCN(S(=O)(=O)c3ccc4c(c3)OCCO4)CC2)cc1F`, the “activity change, positive = activation” value was 1.33% (inactive). For the compound `O=S(=O)(NCC1CN(S(=O)(=O)c2ccc3c(c2)OCCO3)C1)c1c(F)cccc1F`, the “activity change, positive = activation” value was -4.92% (inactive). On to `COc1cc2c(s1)c1cnn(Cc3ccccc3F)c(=O)c1n2C`, for which the “activity change, positive = activation” value is -5.78% (inactive). As to `CC(=O)Nc1cc2c(s1)c1cnn(Cc3ccccc3F)c(=O)c1n2C`, the “activity change, positive = activation” value was 0.505% (inactive).

`Cn1c2cc(C#N)sc2c2cnn(Cc3ccccc3F)c(=O)c21`: the result was inactive. Consider `O=S(=O)(c1c(F)cccc1F)N1CCN(S(=O)(=O)c2c(F)cccc2F)CC1`, for which the compound was classed as inactive.

For `O=S(=O)(c1ccc(Cl)cc1)N1CCN(S(=O)(=O)c2ccc3c(c2)OCCO3)CC1`, the “activity change, positive = activation” value was 8% (inactive). Still for that read-out and setting: in the case of `O=C1CN(S(=O)(=O)c2ccc3c(c2)OCCO3)CCN1S(=O)(=O)c1c(F)cccc1F` it was 6.84% (inactive); in that of `O=C1CN(S(=O)(=O)c2c(F)cccc2F)CCN1S(=O)(=O)c1ccc2c(c1)OCCO2`, 5.79% (inactive); in that of `O=S(=O)(NC1CCN(S(=O)(=O)c2ccc3c(c2)OCCO3)CC1)c1c(F)cccc1F`, 6.02% (inactive).

Turning to `Cc1nc2ccc(S(=O)(=O)N3CCN(S(=O)(=O)c4c(F)cccc4F)CC3)cc2s1`, the “activity change, positive = activation” value is 6.67% (inactive).

As for `Cc1cc2c(s1)c1c(C)nn(Cc3ccccc3F)c(=O)c1n2C`, the “activity change, positive = activation” value is -5.39% (inactive).

With `Cc1cc2c(s1)c1cnn(Cc3ccc(S(C)(=O)=O)cc3)c(=O)c1n2C`, the “activity change, positive = activation” value is -3.73% (inactive). The same measure, in the same setting: the result for `O=S(=O)(c1ccc2c(c1)OCCO2)N1CCN(S(=O)(=O)c2ccccn2)CC1` reads 13.3% (inactive). The same measure, in the same setting: in the case of `Cn1c2cc(CO)sc2c2cnn(Cc3ccccc3F)c(=O)c21` it was -7.43% (inactive); in that of `COC(=O)c1cc2c(s1)c1cnn(Cc3ccccc3F)c(=O)c1n2C`, -6.84% [at 28.7 µM] (inactive); in that of `O=S(=O)(c1ccc2c(c1)OCCCO2)N1CCN(S(=O)(=O)c2c(F)cccc2F)CC1`, 5.12% (inactive). With `CC1(C)CCc2cc(S(=O)(=O)N3CCN(S(=O)(=O)c4c(F)cccc4F)CC3)ccc2O1`, the compound was called inactive. Turning to `Cc1cc2c(s1)c1cnn(Cc3ccc(C(F)(F)F)cc3)c(=O)c1n2C`, the “activity change, positive = activation” value was 0.64% (inactive). As for `COc1cccc(S(=O)(=O)N2CCN(S(=O)(=O)c3ccc4c(c3)OCCO4)CC2)c1`, the “activity change, positive = activation” value was 6.37% (inactive). The same measure, in the same setting: the result for `O=C(CN1C(=O)N/C(=C\c2cccn2-c2cccc(C(=O)O)c2)C1=O)Nc1ccccc1F` reads 0.345% (inactive); that for `O=S(=O)(NCCNS(=O)(=O)c1c(F)cccc1F)c1ccc2c(c1)OCCO2`, -6.07% (inactive); that for `O=S(=O)(c1ccc2c(c1)OCCO2)N1CCN(S(=O)(=O)c2cccc[n+]2[O-])CC1`, 1.97% (inactive). Still for that read-out and setting: in the case of `O=S(=O)(NC1CCN(S(=O)(=O)c2c(F)cccc2F)C1)c1ccc2c(c1)OCCO2` (stereo not given) it was -3.63% (inactive); in that of `O=S(=O)(c1ccc2c(c1)OCCO2)N1CCN(S(=O)(=O)c2c(F)cccc2F)CC1`, 7.6% (inactive).

Source of the values: PubChem BioAssay AID1780 (National Center for Advancing Translational Sciences (NCATS), 2009).
